# SRC2 TRFRET art = counter-screen for PPARgamma SRC-2 recruitment agonists: TR-FRET artefact; TR-FRET ratio at 8 µM; 0.4% of 200,000 active; stronger effect = higher value
# PPARg SRC2 recr = promotes SRC-2 coactivator recruitment by human PPARgamma; PPARgamma LBD-SRC-2 recruitment, biochemical; activation, % at 8 µM; 0.34% of 200,000 active; in the data active = activation above about 22%
# PPARg SRC-1 ag = promotes SRC-1 coactivator recruitment by human PPARgamma | activation, % at 8 µM | P37231 | PPARgamma-SRC-1 coactivator recruitment biochemical assay | 0.41% of 200,000 active; in the data active = activation above about 19%
# SRC1 TRFRET art = flags TR-FRET format artefacts in PPARgamma SRC-1 recruitment agonist screen. TR-FRET detection artefact counter-screen, emission ratio; stronger effect = higher value. TR-FRET ratio at 8 µM. 0.34% of 99,000 active; in the data active = TR-FRET ratio above about 2300
# SRC3 TRFRET art = TR-FRET artefact, counter-screen to PPARgamma/SRC-3 agonist assay; 0.39% of 99,000 active; PPARgamma/SRC-3 format; stronger effect = higher value; TR-FRET ratio at 8 µM
# PPARg SRC-3 ag = agonists of human PPARgamma SRC-3 coactivator recruitment. P37231. biochemical PPARgamma/SRC-3 coactivator recruitment assay. activation, % at 8 µM. 0.26% of 200,000 active; in the data active = activation above about 23%
# PPARg SRC2 conf = human PPARgamma SRC-2 recruitment agonism, confirmation; 52% of 790 active; activation, % at 8 µM; biochemical SRC-2 recruitment by PPARgamma; shares compounds with PPARg SRC-3 ag; in the data active = activation above about 22%
# PPARg SRC1 conf = human PPARgamma SRC-1 recruitment agonism, confirmation. activation, % at 8 µM. shares compounds with PPARg SRC-3 ag. PPARgamma–SRC-1 coactivator recruitment biochemical assay. 43% of 790 active; in the data active = activation above about 20%
# PPARg SRC3 ag = human PPARgamma SRC-3 recruitment agonism, confirmation. AID 1301. 29% of 790 active. activation, % at 8 µM. shares compounds with PPARg SRC-3 ag. biochemical PPARgamma-SRC-3 coactivator recruitment, agonist mode; in the data active = activation above about 24%
# A number is an active result; - = inactive; . = no result shown. Shown are actives, neighbours in structure and some others; about 0.9% of the full set was active somewhere. Rule as the data show it, unless noted: active = TR-FRET ratio above about 2000; inactive = the rest.
SMILES,SRC2 TRFRET art,PPARg SRC2 recr,PPARg SRC-1 ag,SRC1 TRFRET art,SRC3 TRFRET art,PPARg SRC-3 ag,PPARg SRC2 conf,PPARg SRC1 conf,PPARg SRC3 ag
COC(=O)c1[nH]c2cc(OC)ccc2c1N,-,-,-,.,.,28,-,-,-
COc1cc(SC)ccc1C(=O)Nc1nccs1,-,-,-,-,-,-,.,.,.
c1csc(-c2csc(-c3cccs3)n2)c1,-,-,-,.,.,-,.,.,.
O=c1c(Br)c(Br)cnn1-c1ccccc1,2405,34,38,2662,2406,32,29,-,-
O=C(Nc1cccnc1)c1sc(Nc2ccccc2F)nc1-c1ccccc1,3029,48.1,50.1,3447,3407,30.5,68.3,50.3,45.5
COc1ccc(C(=O)OCC(=O)Nc2cc(C)on2)c(OC)c1OC,-,-,-,-,-,-,.,.,.
CCOC(=O)c1sc(N2C(=O)C(O)=C(C(=O)c3ccco3)C2c2ccccc2)nc1C (stereo not drawn),-,-,-,.,.,-,.,.,.
Brc1cc(Br)c2nc(-c3cccs3)ccc2c1,2365,45,23,.,.,52,36,24,-
COc1cccc(Nc2nc(-c3sc(NC(=O)c4ccccc4)nc3C)cs2)c1,-,-,-,.,.,27,42,26,-
CCNc1nc(NCC)nc(N/N=C/c2ccc(Br)cc2)n1,-,-,-,-,-,-,.,.,.
COc1ccc(NC(=S)NNS(=O)(=O)c2ccc3ccccc3c2)c(OC)c1,-,-,-,-,-,-,.,.,.
Cc1ccc(NC(=O)CSc2ncc3ccccn23)cc1,-,-,-,-,-,-,.,.,.
Cc1ccc(OCC(=O)N(Cc2ccc(N(C)C)cc2)C2CCS(=O)(=O)C2)cc1 (stereo not drawn),-,-,21,.,.,-,-,-,-
O=[N+]([O-])c1cc(Cc2ccccc2)cc(C=Nc2ccc(N3CCOCC3)cc2)c1O,2504,65,51,3128,2652,39,-,-,-
Cc1ccc2[nH]c(=O)c(CN(CCCN(C)C)C(=O)Nc3ccc(F)cc3)cc2c1,-,-,-,-,-,-,.,.,.
Cn1c(N=Nc2ccc(N3CCOCC3)cc2)[n+](C)c2ccccc21,2551,52.6,42.9,2668,2227,38.6,-,-,-
CC(=O)c1sc(NC(=O)C2COc3ccccc3O2)nc1C (stereo not drawn),2016,27,20,.,.,28,24,-,-
c1ccc(CN2CCN(CCOCCOc3ccc4c(c3)CCC4)CC2)cc1,-,-,-,-,-,-,.,.,.
CC(Sc1nnc(-c2ccc(Cl)cc2Cl)n1Cc1ccccc1)C(=O)Nc1nccs1 (stereo not drawn),-,-,37.1,.,.,-,-,28.0,26.3
CC(C)C[C@H](NC(=O)OC(C)(C)C)c1nnc(SCc2cccc(F)c2)o1,-,-,-,.,.,-,.,.,.
COc1ccc(NC(=O)CCSCCc2ccccn2)cc1OC,-,-,-,-,-,-,.,.,.
S=c1nc(-c2cc(Cl)ccc2Cl)[nH][nH]1,2272,27,-,2654,2092,-,24,-,-
O=C(C1=C(O)C(=O)N(CCCN2CCOCC2)C1c1ccccn1)c1cc2ccccc2o1 (stereo not drawn),-,25.2,20.9,.,.,35.4,-,-,-
CCN(CC)S(=O)(=O)c1cccc(-c2n[nH]c(=S)n2C)c1,-,-,-,-,-,-,.,.,.
COc1ccc2nc(SC)c(C#N)cc2c1,-,-,-,-,2738,27,75,58,43
C/C(=N/NC(=O)c1ccc(C)nc1)c1ccc2c(c1)CCCC2,-,-,-,-,-,-,.,.,.
O=C(Nc1nccc(-c2cccs2)n1)c1cccs1,-,-,-,.,.,-,.,.,.
CCN(CC)CCN1C(=O)C(O)=C(C(=O)c2cc3ccccc3o2)C1c1cccnc1 (stereo not drawn),2274,39.5,33.0,.,.,52.2,-,-,-
O=c1oc(-c2ccccc2F)nc2c1cnn2-c1ccccc1,-,-,23,.,.,-,-,25,27

# High-throughput results from PubChem.
